# Experimental data taken from the supplement of paper PMC6089552.
# The whole screen tested about 3,200 compounds, of which about 300 (9.4%) showed activity. What follows is part of a selection rich in actives, with near analogues and random picks from the rest.
# Test system: A673/TR/shEF
# Experiment: cell viability (LOESS-normalised, relative to median of negative controls) (log2 ratio); higher = more viable cells (less compound effect), active = hit call of the paper (over 3 MAD below the median)
# Settings: treatment time: 72 h
# Method in brief: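 A673/TR/shEF Ewing sarcoma cells were plated at 1,500 per well in 384-well plates and cultured with or without doxycycline, added 24 h before compounds, to induce EWS-FLI1 shRNA knockdown. Library compounds at two or more concentrations, alongside DMSO controls, were applied for three days. Cell viability was measured by CellTiter-Glo luminescence on an Envision reader. Readings were LOESS-corrected per plate, divided by the median of negative controls and log2-transformed, and hits were wells lying at least three median absolute deviations from the median of all screened wells.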
# [1] = 0.103 µM, library screen: screen3, EWS-FLI1 expression: high (no doxycycline)
# [2] = 0.103 µM, library screen: screen3, EWS-FLI1 expression: low (doxycycline-induced shRNA knockdown)
# [3] = 0.308 µM, library screen: screen3, EWS-FLI1 expression: high (no doxycycline)
# [4] = 0.308 µM, library screen: screen3, EWS-FLI1 expression: low (doxycycline-induced shRNA knockdown)
# [5] = 0.926 µM, library screen: screen3, EWS-FLI1 expression: high (no doxycycline)
# [6] = 0.926 µM, library screen: screen3, EWS-FLI1 expression: low (doxycycline-induced shRNA knockdown)
# [7] = 2.8 µM, library screen: screen3, EWS-FLI1 expression: high (no doxycycline)
# [8] = 2.8 µM, library screen: screen3, EWS-FLI1 expression: low (doxycycline-induced shRNA knockdown)
# [9] = 8.3 µM, library screen: screen3, EWS-FLI1 expression: high (no doxycycline)
# [10] = 8.3 µM, library screen: screen3, EWS-FLI1 expression: low (doxycycline-induced shRNA knockdown)
# [11] = 25 µM, library screen: screen3, EWS-FLI1 expression: high (no doxycycline)
# [12] = 25 µM, library screen: screen3, EWS-FLI1 expression: low (doxycycline-induced shRNA knockdown)
# [13] = 0.25 µM, library screen: screen1, EWS-FLI1 expression: high (no doxycycline)
# [14] = 0.25 µM, library screen: screen1, EWS-FLI1 expression: low (doxycycline-induced shRNA knockdown)
# [15] = 2.5 µM, library screen: screen1, EWS-FLI1 expression: high (no doxycycline)
# [16] = 2.5 µM, library screen: screen1, EWS-FLI1 expression: low (doxycycline-induced shRNA knockdown)
# [17] = 0.25 µM, library screen: screen2, EWS-FLI1 expression: high (no doxycycline)
# [18] = 0.25 µM, library screen: screen2, EWS-FLI1 expression: low (doxycycline-induced shRNA knockdown)
# [19] = 2.5 µM, library screen: screen2, EWS-FLI1 expression: high (no doxycycline)
# [20] = 2.5 µM, library screen: screen2, EWS-FLI1 expression: low (doxycycline-induced shRNA knockdown)
compound,measurement,setting,value
C[N+]1(C)C2CC(OC(=O)C(O)(c3cccs3)c3cccs3)CC1C1OC12 (stereo not drawn),cell viability (log2),[1],0.0262 (inactive)
same,cell viability (log2),[2],0.0758 (inactive)
same,cell viability (log2),[3],0.0294 (inactive)
same,cell viability (log2),[4],0.0213 (inactive)
same,cell viability (log2),[5],-0.023 (inactive)
same,cell viability (log2),[6],0.0295 (inactive)
same,cell viability (log2),[7],0.0205 (inactive)
same,cell viability (log2),[8],0.0567 (inactive)
same,cell viability (log2),[9],0.0784 (inactive)
same,cell viability (log2),[10],0.0507 (inactive)
same,cell viability (log2),[11],0.1 (inactive)
same,cell viability (log2),[12],0.116 (inactive)
COC(=O)C(C(C)=O)C(C)=O,cell viability (log2),[13],0.0323 (inactive)
same,cell viability (log2),[14],0.0334 (inactive)
same,cell viability (log2),[15],0.0258 (inactive)
same,cell viability (log2),[16],0.125 (inactive)
CC(/C=C/C=C(\C)c1cc(C(C)(C)C)cc(C(C)(C)C)c1)=C\C(=O)O,cell viability (log2),[17],0.134 (inactive)
same,cell viability (log2),[18],0.0751 (inactive)
same,cell viability (log2),[19],0.0952 (inactive)
same,cell viability (log2),[20],0.134 (inactive)
C=CCNC(=O)c1ccc(CN(c2cccc(Cl)c2)S(C)(=O)=O)cc1,cell viability (log2),[13],0.0663 (inactive)
same,cell viability (log2),[14],0.0926 (inactive)
same,cell viability (log2),[15],0.107 (inactive)
same,cell viability (log2),[16],0.133 (inactive)
O=C(O)c1c2ccccc2cc2ccccc12,cell viability (log2),[13],0.0833 (inactive)
same,cell viability (log2),[14],0.174 (inactive)
same,cell viability (log2),[15],0.112 (inactive)
same,cell viability (log2),[16],0.125 (inactive)
NCCC(=O)c1ccccc1N,cell viability (log2),[13],0.0986 (inactive)
same,cell viability (log2),[14],0.0335 (inactive)
same,cell viability (log2),[15],0.167 (inactive)
same,cell viability (log2),[16],0.184 (inactive)
C[N+](C)(C)CCC(=O)c1cccc2ccccc12,cell viability (log2),[17],-0.0772 (active)
same,cell viability (log2),[18],0.0591 (inactive)
same,cell viability (log2),[19],-0.524 (active)
same,cell viability (log2),[20],-0.0126 (inactive)
COC(=O)C[C@H]1C(C)(C)C(OC(C)=O)[C@]2(O)C=C3C(CC[C@]4(C)C3CC(=O)O[C@H]4c3ccoc3)C1(C)C2=O (stereo partly drawn),cell viability (log2),[13],0.102 (inactive)
same,cell viability (log2),[14],0.114 (inactive)
same,cell viability (log2),[15],0.0649 (inactive)
same,cell viability (log2),[16],0.0874 (inactive)
C[C@H](Cc1ccccc1)Nc1ncnc2c1ncn2[C@@H]1O[C@H](CO)[C@H](O)C1O (stereo partly drawn),cell viability (log2),[17],0.0269 (inactive)
same,cell viability (log2),[18],0.14 (inactive)
same,cell viability (log2),[19],0.0399 (inactive)
same,cell viability (log2),[20],0.136 (inactive)
COc1ccc(C[C@@H](N)C(=O)N[C@H]2[C@@H](O)[C@H](n3cnc4c(N(C)C)ncnc43)O[C@@H]2CO)cc1,cell viability (log2),[13],0.0185 (inactive)
same,cell viability (log2),[14],-0.00341 (inactive)
same,cell viability (log2),[15],-1.82 (active)
same,cell viability (log2),[16],-2 (active)
COc1nc(N)nc2c1ncn2[C@@H]1O[C@H](CO)[C@@H](O)[C@@H]1O,cell viability (log2),[1],-0.0331 (inactive)
same,cell viability (log2),[2],0.0967 (inactive)
same,cell viability (log2),[3],0.111 (inactive)
same,cell viability (log2),[4],0.1 (inactive)
same,cell viability (log2),[5],0.0614 (inactive)
same,cell viability (log2),[6],0.133 (inactive)
same,cell viability (log2),[7],0.0686 (inactive)
same,cell viability (log2),[8],0.0525 (inactive)
same,cell viability (log2),[9],0.0218 (inactive)
same,cell viability (log2),[10],0.0206 (inactive)
same,cell viability (log2),[11],0.0232 (inactive)
same,cell viability (log2),[12],0.121 (inactive)
CN1/C(=C(\O)Nc2ccccn2)C(=O)c2ccccc2S1(=O)=O,cell viability (log2),[1],0.0972 (inactive)
same,cell viability (log2),[2],0.122 (inactive)
same,cell viability (log2),[13],-0.035 (inactive)
same,cell viability (log2),[14],0.0628 (inactive)
same,cell viability (log2),[17],0.14 (inactive)
same,cell viability (log2),[18],0.0798 (inactive)
same,cell viability (log2),[3],0.121 (inactive)
same,cell viability (log2),[4],0.145 (inactive)
same,cell viability (log2),[5],0.194 (inactive)
same,cell viability (log2),[6],0.0843 (inactive)
same,cell viability (log2),[15],0.139 (inactive)
same,cell viability (log2),[16],0.148 (inactive)
same,cell viability (log2),[19],0.135 (inactive)
same,cell viability (log2),[20],0.0591 (inactive)
same,cell viability (log2),[7],0.173 (inactive)
same,cell viability (log2),[8],0.0997 (inactive)
same,cell viability (log2),[9],0.146 (inactive)
same,cell viability (log2),[10],0.0703 (inactive)
same,cell viability (log2),[11],0.152 (inactive)
same,cell viability (log2),[12],0.0778 (inactive)
Nc1nc(Nc2ccccc2)nc2c1ncn2C1O[C@H](CO)[C@@H](O)[C@H]1O (stereo partly drawn),cell viability (log2),[17],0.161 (inactive)
same,cell viability (log2),[18],0.05 (inactive)
same,cell viability (log2),[19],0.213 (inactive)
same,cell viability (log2),[20],-0.0193 (inactive)
Nc1cccc(-c2cc3c(Oc4cccc(O)c4)ncnc3[nH]2)c1,cell viability (log2),[1],0.136 (inactive)
same,cell viability (log2),[2],0.0102 (inactive)
same,cell viability (log2),[3],0.0422 (inactive)
same,cell viability (log2),[4],0.0346 (inactive)
same,cell viability (log2),[5],0.0247 (inactive)
same,cell viability (log2),[6],0.00411 (inactive)
same,cell viability (log2),[7],-0.00369 (inactive)
same,cell viability (log2),[8],0.0285 (inactive)
same,cell viability (log2),[9],-0.0241 (inactive)
same,cell viability (log2),[10],0.0796 (inactive)
same,cell viability (log2),[11],-0.494 (active)
same,cell viability (log2),[12],-0.321 (active)
O=C(O)C1(O)C[C@@H](O)C(O)[C@H](O)C1 (stereo partly drawn),cell viability (log2),[13],0.068 (inactive)
same,cell viability (log2),[14],-0.0312 (inactive)
same,cell viability (log2),[15],0.121 (inactive)
same,cell viability (log2),[16],-0.0156 (inactive)
CC(=O)O[C@H]1C[C@@H](OC(C)=O)C(C)(C)[C@@H]2C[C@@H](OC(C)=O)[C@]3(C)[C@H](CC[C@@]4(C)[C@H](c5ccoc5)OC(=O)[C@H]5O[C@@]534)[C@@]12C,cell viability (log2),[13],-0.0343 (inactive)
same,cell viability (log2),[14],0.0186 (inactive)
same,cell viability (log2),[15],0.075 (inactive)
same,cell viability (log2),[16],0.143 (inactive)
N#CC(C#N)=C(N)/C(C#N)=C/c1ccc(O)cc1,cell viability (log2),[17],0.137 (inactive)
same,cell viability (log2),[18],0.116 (inactive)
same,cell viability (log2),[19],0.199 (inactive)
same,cell viability (log2),[20],0.0447 (inactive)
